Data reported in PubChem BioAssay AID602127 (Broad Institute, 2011).
Results with a measured potency or affinity are listed apart. Calls of active or inactive are those of the source.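 The calls were made as follows: active = every repeat test judged active, meaning a falling signal with potency within twice the top valid dose; inconclusive = repeat tests disagree on the call; inactive = every repeat test inactive, including signal moving upward.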

What follows are compounds tested against Cyclin-dependent kinase 2 (Homo sapiens) (UniProt P24941) (assay: inhibition of human CDK2/cyclin A – biochemical, cherry-picked samples, selectivity assay for Dyrk1A inhibitor project, dose response (AID 602127)). Conditions: ADP-Glo luminescence, 60 min; series mostly up to 10 µM.

outcome, inactive:
O=C(Nc1nc2c(s1)CCCC2)c1ccc(N2C(=O)CCC2=O)cc1, c1nc(NCC2CCCO2)c2cc(-c3ccc4c(c3)OCO4)ccc2n1 (stereo not drawn), COc1ccc(-c2cc(NCCc3ccncc3)n3ncnc3n2)cc1, NC(=O)c1c(NC(=O)c2ccc(N3C(=O)CCC3=O)cc2)sc2c1CCCC2, O=C(CSc1nnnn1-c1ccc(O)cc1)Nc1ccc(N2CCOCC2)c(Cl)c1, Clc1ccc(CNc2nccc(-c3ccc4[nH]ncc4c3)n2)cc1Cl, Cc1ccnc(NC(=O)c2cccc(S(=O)(=O)N3CCN(c4ccccc4)CC3)c2)c1, Cc1nc(CNc2ncnc3ccc(-c4ccoc4)cc23)cs1, CN(C)S(=O)(=O)c1ccc(Cl)c(C(=O)Nc2cccc3ncccc23)c1, c1coc(CCNc2ncnc3ccc(-c4ccc5c(c4)OCO5)cc23)c1, Fc1cccc(Nc2nc(-c3ccncc3)nc3ccccc23)c1, COc1cccc(-c2sc3ccccc3c2-c2ccc(OCCN3CCCC3)cc2)c1, FC(F)(F)c1cccc(Nc2nccc(-c3ccc4c(c3)OCO4)n2)c1, Cc1cc(NCCCn2ccnc2)n2ncc(-c3ccc(Cl)cc3)c2n1, COc1cccc(Nc2nc(NCCO)c3ccccc3n2)c1, Cc1nc(NC(=O)c2ccccc2)sc1-c1csc(NCc2ccco2)n1, Clc1ccc(Nc2nccc(-c3ccc4c(c3)OCO4)n2)cc1, Clc1ccc(CNc2cc(-c3ccc4c(c3)OCO4)ncn2)cc1
